The source of these data is PubChem BioAssay AID504607 (Sanford-Burnham Center for Chemical Genomics, 2011).

Out of some 6,200 compounds screened, about 4,800 (77%) were called active. So high a share suggests a set chosen from earlier hits. A selection follows. A number with no mark means an inactive call.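 The calls were made as follows: active = mean inhibition at 8 µM reaching about 37%, which flags the compound as non-specific (limit read from the data); inactive = the rest.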

One may read the inhibition as the drop in the measured response relative to a control, in per cent.

A short description of this test: full-length luciferase signal inhibition, confirmation, counter-screen for Mdm2/MdmX interaction inhibitor project, cell-based, single concentration, SaOS-2 (AID 504607).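 Also: p53-null SaOS-2 cells with luciferase driven by a doxycycline-inducible promoter; compound on cells about two nights before reading with doxycycline added after day one.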 Particulars: SaOS-2 full-length luciferase counterscreen, luminescence; at 8 µM; active compounds read high.
Regarding `COc1ccc(-c2n[nH]c(C)c2-c2ccc(OC)c(OC)c2)c(O)c1`, the inhibition is 53.7% (active). For `CCCC(O)(CCC)C(=O)NN(C(=O)CCl)c1cccc(C)c1` the value was 23.7%; for `CCOc1ccc(-c2cc(C(=O)N/N=C/c3ccc(O)cc3)c3ccccc3n2)cc1`, 48.3% (active); for `C[C@@H]1C[C@@H]2O[C@H]2/C=C\C=C\C(=O)Cc2c(Cl)c(O)cc(O)c2C(=O)O1`, 33.8%. For `Cc1cccn2c(=O)c3cc(C(=O)NCCN4CCOCC4)c(=N)n(Cc4cccnc4)c3nc12` the value was 57.1% (active); for `COc1ccccc1N1CCN(c2ncnc3sc(C)c(-c4ccccc4)c23)CC1`, 80.6% (active); for `CC(NC(=O)c1ccc(N2CCNCC2)c([N+](=O)[O-])c1)C12CC3CC(CC(C3)C1)C2` (stereo unspecified), 56.5% (active). The same measure for `Cc1ccccc1C(CC(=O)c1cccs1)C(C#N)C#N` (stereo unspecified): 45.1% (active); for `COc1ccc(CNC(=O)C(c2ccc(O)cc2)N(Cc2ccco2)C(=O)c2snc(C(N)=O)c2N)cc1` (stereo unspecified): 88.8% (active).

Regarding `COc1ccc(CCn2c(=N)c(C(=O)NCC3CCCO3)cc3c(=O)n4cccc(C)c4nc32)cc1OC` (stereo unspecified), the inhibition was 54% (active).

With `COc1ccc(-c2nn(C)c(=O)c3ccccc23)cc1NC(=O)COc1ccccc1`, the inhibition is 53.5% (active).

Consider `Cc1ccccc1NC(=O)CSc1nc2ccc(Nc3nc(N4CCOCC4)nc(N4CCOCC4)n3)cc2s1`, for which the inhibition was 81.4% (active). The same measure for `Oc1ccc(/C=N/Nc2nc(-c3ccccc3F)nc3ccccc23)c(O)c1`: 31%.

Regarding `CCN(CC)S(=O)(=O)c1ccc(NC(=O)c2cccnc2Cl)c(NC(=O)c2cccnc2Cl)c1`, the inhibition is 43.5% (active).

As to `O=C(Nc1ccc2c(c1)OCCO2)C1CCCC1`, the inhibition is 88.1% (active).

On to `CCc1ccc(-c2cc3c(=O)n(CC(=O)NCCCN4CCN(Cc5ccccc5)CC4)nc(C)n3n2)cc1`, for which the inhibition was 60.8% (active).

On to `O=C(CCNC(=O)c1ccc(Cl)cc1)NC1CCCc2ccccc21` (stereo unspecified), for which the inhibition is 54.4% (active). The same measure for `c1ccc(C2CCC(N3CCC(N4CCCCC4)CC3)CC2)cc1` (stereo unspecified): 38.2% (active); for `CC(C)Cc1nc(Nc2ccc(S(=O)(=O)N3CCCC3)cc2)c2nnn(Cc3ccccc3)c2n1`: 24.1%; for `Clc1ccc2c(c1)C1=C(C(c3ccncc3)O2)C(c2ccc(Br)cc2)n2ncnc2N1` (stereo unspecified): 67.2% (active).

Turning to `c1ccc2c(c1)C(=NC1CCCCC1)NC2=NC1CCCCC1`, the inhibition was 42.2% (active). For `Cc1nnc(N/N=C/c2ccccn2)[nH]c1=O` the value was 20.6%; for `O=C(CN1C(=O)c2ccccc2S1(=O)=O)N1CCc2ccccc21`, 15.9%; for `N#Cc1ccc(C(=O)Nc2nc(-c3cccs3)c(C(=O)C(F)(F)F)s2)cc1`, 54.4% (active). The same measure for `CC1CN(C(=O)CCC(=O)NCCCN2CCC(Cc3ccccc3)CC2)c2cc(Cl)ccc2O1` (stereo unspecified): 40.4% (active); for `Cc1ccccc1OCCOc1ccc([N+](=O)[O-])cc1/C=N/n1cnnc1`: 89% (active); for `Cc1ccccc1C(=O)N1CCN(c2ccc(NC(=O)c3cccs3)cc2)CC1`: 65.1% (active). For `N#Cc1cccc(NC(=O)COC(=O)c2ccccc2C(=O)c2ccc(Cl)c([N+](=O)[O-])c2)c1` the value was 50.4% (active). Consider `CCCCn1c(-c2cccc(C)c2)nc2cc3[nH]c(=O)c(C(C)C)nc3cc21`, for which the inhibition is 91.6% (active).

In the case of `Cc1ccc2nc(-c3ccncc3)cc(C(=O)Nc3ccc4c(c3)OCCO4)c2c1`, the inhibition is 44.2% (active). In the case of `CCOc1ccccc1NC(=O)Cn1nnc(C(=O)NCc2cccs2)c1N`, the inhibition was 80.5% (active).

As for `O=C(Nc1ccc2ccccc2c1)Nc1ccc2snnc2c1`, the inhibition is 44.4% (active). Take `O=[N+]([O-])c1ccc(Oc2ccc(F)cc2Br)c2ccncc12`: the inhibition was 16%. The same measure for `CC[n+]1cc(C)ccc1/C=C/c1ccc(N(C)C)cc1`: 37.8% (active); for `Cc1c(C(=O)N/N=C/c2ccccc2)[nH]c2c([N+](=O)[O-])cccc12`: 48.3% (active). As for `Cc1c(CN2CCC(CO)(CCOc3ccccc3)CC2)[nH]c2ccc(Cl)cc12`, the inhibition was 53.7% (active). For `Cc1cccc(NS(=O)(=O)c2ccc(-c3cnc(C4CC4)o3)cc2)c1` the value was 63.9% (active); for `Cc1ccc2[nH]c(=O)c(CN(CCCN(C)C)C(=O)Nc3cccc(Cl)c3)cc2c1`, 66.6% (active); for `Cc1ccc(C2CC(=O)NC(SCC(=O)OCc3ccccc3)=C2C#N)o1` (stereo unspecified), 55.9% (active).

In the case of `CCOC(=O)c1c(NC(=O)c2ccc(S(=O)(=O)N(C)CC3CCCO3)cc2)sc2c1CC(C)(C)NC2(C)C` (stereo unspecified), the inhibition is 62.7% (active).

On to `CN1CCN(CCCNC(=O)c2ccc(/C=C3\Oc4ccccc4N(Cc4ccc(Cl)cc4)C3=O)cc2)CC1`, for which the inhibition was 62.6% (active). The same measure for `Cc1cccc(-c2oc3ccc(-c4ccc5c(c4)OCO5)cc3c2C#Cc2cncn2C)c1`: 80.9% (active). As to `Cc1cccc(Nc2ccccc2C(=O)NCc2ccco2)c1C`, the inhibition was 39.6% (active). The same measure for `COc1ccc(C(CCN(Cc2ccc(OC)c(OC)c2)C(=O)CCl)c2ccccc2)cc1` (stereo unspecified): 58.4% (active); for `Cc1cc(Nc2cc(N3CCN(C)CC3)nc(Sc3ccc(NC(=O)C4CC4)cc3)n2)n[nH]1`: 41.6% (active). For `NS(=O)(=O)c1ccc(N=Nc2c(O)[nH]c3ccc(Br)cc23)cc1` the value was 86.5% (active); for `Cc1cccc(Nc2nc3c(S(=O)(=O)c4ccccc4)nnn3c3ccccc23)c1C`, 94.3% (active); for `FC(F)(F)c1nnc2c3ccccc3c(Cl)nn12`, 79.9% (active).

Take `COCCCNc1nc2c(-c3cccc(C)c3)nnn2c2ccc(Cl)cc12`: the inhibition was 54.2% (active). For `O=C(N/N=C\c1cc2c(cc1Cl)OCO2)c1ccc(Br)s1` the value was 94.6% (active); for `Oc1c(CN2CCN(c3ccc(F)cc3)CC2)cc(Cl)c2cccnc12`, 25.7%. For `CC[C@]1(C(=O)OC)[C@H]2C(=O)N(Cc3ccccc3)C(=O)[C@H]2[C@H]2CN=C(SCc3ccccc3)N21` the value was 35.8%. Turning to `COc1ccc2[nH]c(=O)c(CN(Cc3cccnc3)S(=O)(=O)c3ccccc3F)cc2c1`, the inhibition is 56.2% (active).

On to `CN(C)CCCn1c(=O)n(Cc2ccccc2)c(=O)c2c3c(sc21)CCCCC3`, for which the inhibition was 70% (active). The same measure for `O=C(Nc1ccncc1)c1c(F)cccc1F`: 38.9% (active); for `CCc1ccc(N(CC)c2ncnc3nc[nH]c23)cc1`: 41.2% (active).

With `O=C(CCCN1C(=O)/C(=C/c2ccccc2)SC1=S)Nc1ccc(O)cc1`, the inhibition was 51.8% (active). For `COc1ccc(C(=O)O/N=C(\N)Cc2ccc(Cl)cc2Cl)cc1OC` the value was 47.8% (active); for `CC(C)n1cnc2c(Nc3cccc(Cl)c3)nc(N(CCO)CCCO)nc21`, 47.6% (active). For the compound `O=C(Oc1c(-c2ccco2)oc2ccccc2c1=O)c1cccnc1`, the inhibition is 90.3% (active).

In the case of `O=C1/C(=C\c2ccccc2Cl)SC(=S)N1CCC(=O)N1CCCc2ccccc21`, the inhibition was 43.1% (active). The same measure for `Cc1cccc(N(C)C(=O)c2cc3c(=O)[nH]c4ccc(C)cc4c3s2)c1`: 43.4% (active); for `COc1ccc(CN(C)C(=O)c2cc(-c3ccc(C)cc3C)nc3ccccc23)c(OC)c1OC`: 62.1% (active).

For `O=C(CCCN1C(=O)/C(=C\c2ccccc2)SC1=S)Nc1ccccc1O`, the inhibition was 30.3%. The same measure for `CC(=O)N1CCc2c(sc(NC(=O)CCS(=O)(=O)c3ccccc3)c2C#N)C1`: 57.3% (active); for `CN(Cc1ccccc1)CC(O)COc1ccc(CNCc2cc3ccccc3s2)cc1` (stereo unspecified): 79.3% (active). For `Oc1c(Br)cccc1/C=N/Nc1c(F)c(F)c(F)c(F)c1F` the value was 56.7% (active); for `CCn1cc(CN2CCC(C(=O)Nc3cccc(-c4cccc(Cl)c4)c3)CC2)c(C)n1`, 74.2% (active). The same measure for `C=CCSc1nsc(NC(=O)Nc2cccc(C(C)=O)c2)n1`: 21.9%; for `OC(CNCC1CCCO1)Cn1c2ccc(Br)cc2c2cc(Br)ccc21` (stereo unspecified): 52.2% (active); for `O=c1oc2ccccc2cc1-c1cn(-c2ccccc2)c(=S)[nH]1`: 38.4% (active).

Turning to `Cn1c(C(=O)NCCCN2CCN(c3cccc(Cl)c3)CC2)cc2c(=O)n(C)c3ccccc3c21`, the inhibition was 61.5% (active).

With `COc1ccccc1N(CC(=O)N/N=C(\C)c1ccccc1O)S(=O)(=O)c1ccc(C)cc1`, the inhibition was 37.3% (active).

Turning to `CCc1ccc(CNC(=O)C2CCN(c3nnc(C)c4c(C)n(-c5ccc(C)cc5)nc34)CC2)cc1`, the inhibition is 23.7%. `O=C(/C=C/Sc1ncn[nH]1)c1ccc(Cl)cc1`: the inhibition is 51% (active). In the case of `Cc1cc(NC(=O)/C=C/C(=O)N(c2ccccc2C)C(C(=O)NC2CCCC2)c2ccc(F)cc2)no1` (stereo unspecified), the inhibition is 28.7%. The same measure for `O=[N+]([O-])c1c(NCCO)cc(Sc2nc3ccccc3s2)c2nonc12`: 50.4% (active).

Consider `CC[C@]1(O)CC2CN(CCc3c([nH]c4ccccc34)[C@@](C(=O)OC)(c3cc4c(cc3OC)N(C=O)[C@H]3[C@@](O)(C(=O)OC)[C@H](OC(C)=O)[C@]5(CC)C=CCN6CC[C@]43[C@@H]65)C2)C1` (stereo partly specified), for which the inhibition was 102% (active).

Consider `Oc1cccc(/C=N/Nc2ccc(Cl)nn2)c1O`, for which the inhibition was 45.7% (active). The same measure for `COc1ccc(-c2cc(C(=O)N(C)CC(=O)Nc3ccccc3Cl)c3ccccc3n2)cc1OC`: 79% (active); for `COc1cccc(NC(=O)[C@H](Cc2c[nH]c3ccccc23)NC(=O)[C@@H]2Cc3ccccc3CN2)c1`: 53.2% (active). For `COC(=O)C1=C(Nc2ccc(C)cc2)C=C(C)C(C(=O)OC)C1c1ccc(F)cc1` (stereo unspecified) the value was 61.3% (active). For the compound `Oc1c(Cl)cc(Cl)c(Cl)c1Cc1c(O)c(Cl)cc(Cl)c1Cl`, the inhibition was 26.8%. On to `Cn1c(=O)n(C)c2cc(C(=O)Nc3ccc4c(c3)OCO4)ccc21`, for which the inhibition was 56.6% (active). For `CCN(CC)c1ccc(/C=N/NC(=O)c2cnccn2)c(O)c1` the value was 37.9% (active); for `COC(=O)c1c(NC(=O)COc2ccc(Cl)cc2Cl)sc2c1CC(C)(C)NC2(C)C`, 3.07%; for `CCOC(=O)Nc1ccc2c(c1)N(C(=O)CCCl)c1ccccc1[S@]2=O`, 54% (active). For `Cc1noc(C)c1-c1ccc2ncnc(NC(C)c3ccco3)c2c1` (stereo unspecified) the value was 59.8% (active). For `CCCOc1ccccc1C1CC(=O)Nc2cc3c(cc21)OCO3` (stereo unspecified) the value was 74.9% (active); for `COc1cccc(-n2c(SCC(=O)NC3CCCCC3)nc3n[nH]c(C)c3c2=N)c1`, 66.3% (active); for `CC1CCN(C(=O)c2ccc(S(=O)(=O)Cc3cc(F)ccc3F)c([N+](=O)[O-])c2)CC1`, 44.1% (active).
